Compound activity (PubChem BioAssay)
D1 potentiator: human D1 dopamine receptor positive modulation; HEK293 TREx D1 cells, calcium flux, dopamine EC20 potentiation; potentiation, % at 10 µM; 360,000 compounds, 0.036% hits; in the data active = potentiation above about 30%
Target sequence (P21728 whole entry, looked up): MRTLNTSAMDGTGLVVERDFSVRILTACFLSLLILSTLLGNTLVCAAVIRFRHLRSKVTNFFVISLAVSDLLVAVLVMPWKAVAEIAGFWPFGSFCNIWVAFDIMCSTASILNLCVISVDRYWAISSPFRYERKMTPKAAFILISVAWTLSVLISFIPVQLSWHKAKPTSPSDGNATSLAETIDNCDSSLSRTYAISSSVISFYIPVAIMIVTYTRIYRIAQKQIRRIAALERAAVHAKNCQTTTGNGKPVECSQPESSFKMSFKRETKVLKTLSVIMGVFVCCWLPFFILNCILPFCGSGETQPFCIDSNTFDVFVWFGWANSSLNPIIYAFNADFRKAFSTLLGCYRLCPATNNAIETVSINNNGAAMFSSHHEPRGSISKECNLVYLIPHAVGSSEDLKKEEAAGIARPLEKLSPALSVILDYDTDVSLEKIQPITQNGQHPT
TRHR enhancer: TRH receptor (human) allosteric enhancement. TRHR cells, fluo-8 calcium fluorescence, EC20 TRH enhancement. 360,000 compounds, 0.66% hits. P34981. enhancement, % at 2 µM. AID 493056; in the data active = enhancement above about 30%
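Enhancer read-out: after compound pinning and an initial kinetic agonist-mode read, an EC20 of TRH (10 nM final) was injected and fluo-8 calcium signal (Ex 480/Em 530) followed at 1 s/cycle for 100 cycles in TRHR-expressing cells.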
D1 ag: human D1 receptor agonism | P21728 | HEK293 T-REx D1 cells, calcium flux, agonist mode | activation, % at 2 µM | 360,000 compounds, 1% hits | AID 504660
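Tetracycline-induced HEK293 TREx D1 cells, force-coupled to calcium signalling, were dye-loaded with a no-wash calcium kit. Compound was pin-added after a 10 s baseline. Fluorescence was read kinetically at 1 cycle/s for 180 s, with calcium rises flagged as agonism.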
D1 antagonist: blocks dopamine activation of the human D1 receptor. P21728. activity change, negative = inhibition, % at 10 µM. HEK293 TREx D1 cells, calcium flux, dopamine EC80; stronger effect = lower value. AID 504652. 360,000 compounds, 3.2% hits; in the data active = activity change below about -30%
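HEK293 T-REx cells expressing inducible, force-coupled D1 receptor; no-wash Ca dye, 30–90 min RT. Cmpd → 180 s read at 1 Hz → EC80 DA → 180 s read.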
TRHR agonist: agonists of human TRH receptor; P34981; TRHR cells, calcium flux fluo-8, FDSS agonist mode; activation, % at 2 µM; 360,000 compounds, 0.18% hits; AID 493084
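TRHR-expressing cells loaded with fluo-8 calcium dye; 23 nL library compound pin-transferred, kinetic FDSS fluorescence (Ex 480/Em 530) recorded about 180 s for agonist-induced calcium release, before a 10 nM TRH EC20 addition for potentiator mode.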
Each line names hits and unclear results; the compound was inactive in the other large screens; ! = a repeat was not active. Only some compounds are listed: those with a hit (about 4.7% of all), similar ones and a draw of the others. Rule as the data show it, unless noted: active = activation above about 30%; inactive = the rest.

CCC1CCCCN1CCCNC(=O)CN1C(=O)COc2ccc(S(=O)(=O)N3CCOCC3)cc21 (stereo not given)	D1 antagonist -38
Cc1nc(C)c(C(=O)OCC(=O)Nc2cccc(C)c2C)s1	none
COc1cc2c(cc1OC)CN(C(=O)/C=C/c1ccc(F)cc1)CC2	none
COc1ccc2c(Cl)c(C(=O)N/N=C3\CCCC(=O)C3)sc2c1	D1 ag 44.1
O=C(N/N=C/c1cccnc1)c1cc(-c2ccccc2Cl)nc2ccccc12	D1 antagonist -40
CCOC(=O)c1cccc(NC(=O)c2cc3sccc3n2Cc2ccc(Cl)cc2)c1	none
COc1ccc(C2CC(=O)c3cnc(NC(=O)c4ccccc4)nc3C2)cc1OC (stereo not given)	none
Cc1ccc(NC(=O)CS(=O)CC(=O)N2CCN(c3ccccc3)CC2)cc1 (stereo not given)	TRHR enhancer 31
O=C(NC1CCCCC1)N1CCN(c2ccccc2Cl)CC1	none
Cn1cc(CNCc2cn(C)nc2-c2ccc(C3CCCCC3)cc2)cn1	D1 antagonist -38
Cc1ccc(C2C3=C(CCCC3=O)OC3=C2C(=O)CCC3)cc1	TRHR enhancer 40
S=C(NCc1ccncc1)Nc1ccc(Cl)c(Cl)c1	D1 antagonist -36
COc1ccc(CNC(=O)c2nc(S(=O)(=O)Cc3ccccc3)ncc2Cl)cc1	D1 antagonist -37!
CC(C)c1ccc(NC(=S)N2CCN(S(=O)(=O)c3ccccc3)CC2)cc1	none
COc1ccccc1-c1nnc(C2CCN(C(=O)c3cccc(Cl)c3)CC2)o1	none
CCOC(=O)C(C(=O)OCC)c1cc(Br)c2noc3c2c1C(=O)c1ccccc1-3	none
Cc1ccc(-c2ccc(CCC(=O)O)n2-c2ccc(C)c(Cl)c2)cc1	none
Cc1cc(O)c(C(c2ccc(F)cc2)N2CCN(c3ccccc3)CC2)c(=O)n1Cc1ccco1 (stereo not given)	none
Cc1cccc(NC(=O)c2cccc(C(=O)Nc3cccc(C)n3)c2)n1	none
COc1ccccc1C1=CC(=O)C[C@H](c2ccc(Cl)cc2)C1	D1 antagonist -36
COc1cc(C(CC(=O)N2CCN(c3ccccc3)CC2)c2c(OC)cc(OC)c3ccc(=O)oc23)cc(OC)c1OC (stereo not given)	D1 antagonist -42.4
CC#CC[N+](C)(C)CCCCCCCCCCCC	D1 ag 34
FC(F)Sc1ccc(NC(=S)N2CCN(c3ccccn3)CC2)cc1	D1 antagonist -34
O=C(CCCN1C(=O)S/C(=C\C=C\c2ccccc2)C1=O)Nc1ccc(C(=O)O)cc1	none
CN(C)S(=O)(=O)c1ccc(S(=O)(=O)N2CCN(CCC#N)CC2)cc1	D1 antagonist -33
Cc1[nH]nc2c1C(c1ccc(-c3ccccc3C#N)o1)C(C#N)=C(N)O2 (stereo not given)	none
CCS(=O)(=O)c1ncc(Cl)c(C(=O)NCc2ccccc2)n1	D1 antagonist -33
CCN(c1ccccc1)c1ncnc2c1cnn2-c1ccc(C)cc1C	none
Cc1cccc(OCC(=O)NCc2cc(C)nc3ccccc23)c1	D1 antagonist -34
CCCNC(=O)COC(=O)c1cc(C)nc2ccccc12	none
O=C(N/N=C/c1c[nH]c2ccccc12)c1ccccc1	none
O=C(CSCc1ccccc1)N=Nc1c(O)[nH]c2ccccc12	none
CN(C)/N=C/C=C1\CCC/C(=C\c2ccc(F)c(F)c2)C1=O	none (no result: D1 antagonist)
Cc1c(-c2nsc(NC(=O)c3cccs3)n2)nnn1-c1ccc(Cl)cc1	none
Cc1ccc(C(=O)COC(=O)CNC(=O)c2ccccc2)s1	none
CCCc1cnc(N2CCN(C(=O)c3ccc(OC)cc3)CC2)nc1	none
COc1ccc(NC(=O)c2nc(S(=O)(=O)Cc3ccc(C)cc3)ncc2Cl)cc1	D1 antagonist -38
COc1cccc(CN(C(=O)c2oc3ccc(Br)cc3c2C)C2CCS(=O)(=O)C2)c1 (stereo not given)	none
COc1cccc(NS(=O)(=O)c2ccc3c(c2)CCCN3C(=O)C2CCC2)c1	D1 antagonist -52
COc1ccc(NC(=O)Nc2cccc(C(F)(F)F)c2)cn1	D1 antagonist -30
O=C(C1CCC1)N1CCN(c2ccc(C(F)(F)F)cc2[N+](=O)[O-])CC1	D1 antagonist -40
Cc1[nH]c2ccccc2c1NC(=O)CN1CCN(c2cccc(C(F)(F)F)c2)CC1	none
CCN(CC(=O)Nc1cc(C)nn1-c1nc(C)cc(C)n1)Cc1ccccc1	TRHR enhancer 33
CC(=O)N1CCN(C(=O)c2cc(=O)c3ccccc3o2)CC1	none
Cc1cc(OCC(=O)Nc2ccncc2)ccc1Br	D1 antagonist -32
COc1ccc(Cl)cc1NC(=O)CC1S/C(=N/N=C2CCCCCC2)NC1=O (stereo not given)	none
O=C(Cc1cccs1)Nc1nc(-c2ccc(F)c(F)c2)cs1	none
CC(=O)c1cccc(NC(=O)Nc2ccccc2)c1	none
O=C(N/C=C\c1ccccc1)NCc1ccc(Cl)cc1	D1 antagonist -31
Cc1ccc(C)c(N2CCN(S(=O)(=O)c3csc(C(N)=O)c3)CC2)c1	TRHR enhancer 32!
COc1cc(C(=O)OC2CSCC2NC(=O)c2ccccc2)cc(OC)c1OC (stereo not given)	none
COCc1cc(C)nc(SCc2ccc([N+](=O)[O-])cc2)c1C#N	D1 potentiator 44.4
Cn1c(=O)n(C)c2cc(NS(=O)(=O)c3ccccc3)c(NCc3ccccc3)cc21	TRHR enhancer 30
COc1ccc(Cl)cc1C(=O)Nn1cnnc1	none
COC(=O)c1ccc(NC(=O)CCc2c(C)nc3c(c(C)nn3C(C)(C)C)c2C)cc1	none
Cc1ccc(NC(=O)c2oc3ccc(S(=O)(=O)N4CCC5(CC4)OCCO5)cc3c2C)cc1C	D1 antagonist -32!
COC(=O)c1ccc(COc2ccccc2/C=N/NS(=O)(=O)c2ccccc2)cc1	D1 antagonist -51
S=c1nc(C2CCCCC2)[nH][nH]1	D1 antagonist -50.4
Cc1cccc(-n2ncc3c(Nc4ccc(F)cc4)ncnc32)c1	D1 antagonist -49
Cc1cccc(OCC(=O)NCC2(N3CCN(C)CC3)CCCCC2)c1	none
O=C(Cc1ccccc1)Nc1ccc(N2CCCC2)cc1	none
Cc1ccc(C(=O)NC(C)CCc2ccccc2)cc1[N+](=O)[O-] (stereo not given)	D1 antagonist -62
Cc1ccc(S(=O)(=O)NNC(=O)Nc2cccc(C)c2C)c(C)c1	none
COc1nc(-c2ccccc2)ccc1-c1noc(-c2ccccc2F)n1	D1 ag 159
Cc1ccc(SCC(=O)OCC(=O)N(CC(C)C)c2c(N)n(Cc3ccccc3)c(=O)[nH]c2=O)cc1C	none
COc1cccc(-n2c(SCC(=O)NCC3CCCO3)nc3c([nH]c4ccccc43)c2=O)c1 (stereo not given)	none
COC(=O)C1=CN(Cc2ccc(F)cc2)C=C(C(=O)OC)C1c1cc(OC)c(OC)c(OC)c1	D1 antagonist -41
COCCNC(=O)c1cccc(OC2CCN(Cc3ccccc3OC(F)F)CC2)c1	none
